# Data published in publication PMC5540273 (PLoS ONE, 2017).
# pKd: −log10 of the molar value.
# Assays:
# [1] = test system: CLK3
# [2] = test system: CSNK1E
# [3] = test system: CAMK1G
# [4] = test system: CAMK2D
# [5] = test system: T1, CDC2L1
# T1 construct: gene CDK11B
# [6] = test system: CDK9
# [7] = test system: CDK8
# [8] = test system: CDKL2
# [9] = test system: T2, CDC2L5
# T2 construct: gene CDK13
# [10] = test system: CSK
# [11] = test system: CSF1R
# [12] = test system: CDK2
# [13] = test system: CIT
# [14] = test system: CLK1
# [15] = test system: CAMK2A
# [16] = test system: CSNK1A1L
# [17] = test system: CSNK1D
# [18] = test system: CDK4
# [19] = test system: CSNK1G1
# [20] = test system: CAMKK1
# 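Further: kd values determined as follow-up on hits from a single-replicate KINOMEscan panel screen.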
smiles,measurement,setting,value
COc1ccc(Nc2nccc(NCCNC(=O)Nc3ccccc3F)n2)cc1 [GSK1379901],pKd,[1],< 5.00
same,pKd,[2],< 5.00
Cc1cccc(-c2nc(C)cc(Nc3ccncc3)n2)n1 [GSK257997],pKd,[3],< 5.00
same,pKd,[4],< 5.00
same,pKd,[5],< 5.00
same,pKd,[6],< 5.00
Cn1cncc1-c1ccc2ncnc(Nc3ccc(OCc4ccccc4)cc3)c2c1 [GW320571],pKd,[1],< 5.00
same,pKd,[2],< 5.00
O=C(Nc1n[nH]c2cc(-c3cccc(F)c3F)ccc12)C1CC1 [SB-733894],pKd,[3],< 5.00
same,pKd,[7],< 5.00
same,pKd,[8],6.52
CCn1c(-c2ccccn2)nc2cnccc21 [SB-736398],pKd,[9],< 5.00
CCCc1ccc(S(=O)(=O)NC2CCN(c3ccnc(Nc4ccc(F)cc4)n3)C2)cc1 (centres unmarked) [GSK1379715],pKd,[9],< 5.00
CS(=O)(=O)c1ccc(-c2nc3n(c2-c2ccncc2)CCC3)cc1 [SKF-105942],pKd,[5],< 5.00
same,pKd,[6],< 5.00
same,pKd,[10],< 5.00
Cn1ccc2ncnc(Oc3ccc(NC(=O)Nc4ccccc4)cc3)c21,pKd,[11],7.09
O=C(Nc1n[nH]c2nc(-c3nccs3)c(Br)cc12)C1CC1 [SB-742251],pKd,[12],6.46
same,pKd,[8],6.32
Cc1cccc(-c2nc(Nc3ccncc3)c3ccccc3n2)n1 [GW855857],pKd,[13],6.36
O=C(Nc1ccccc1)Nc1cccc(Oc2ccc3nccn3n2)c1,pKd,[13],8.96
same,pKd,[11],7.57
CC(C)(C)c1ccc(C(=O)Nc2cn3cc(-c4cccnc4)ccc3n2)cc1,pKd,[14],6.55
same,pKd,[2],6.96
Cc1c(Cn2ccn3c(=O)cc(N4CCOCC4)nc23)cccc1C(F)(F)F [GSK2289044],pKd,[15],< 5.00
COc1cc2nccc(Nc3ccc(NC(=O)c4ccc(C)cc4)c(O)c3)c2cc1OC.Cl [GW440132],pKd,[1],< 5.00
CC(=O)Nc1nc2cnc(Nc3cc(NC(=O)c4cccc(CCC#N)c4)ccc3C)nc2s1,pKd,[11],< 5.00
CCn1c(-c2cccnc2O)nc2cnccc21 [SB-736715],pKd,[16],< 5.00
Cc1cc(-c2ccc3c(c2)CC[C@@H](N[C@@H](C)c2ccccc2)C3)cnc1N.Cl [GW412617],pKd,[3],< 5.00
same,pKd,[4],< 5.00
CN(C)CCN(C)C(=O)c1cc(-c2ccncc2)c(-c2ccc(Cl)c(O)c2)o1.Cl.Cl [SB-710397],pKd,[17],6.66
same,pKd,[2],6.39
O=C(Nc1n[nH]c2nc(-c3nccs3)c(Br)cc12)C1CCCC1 [SB-742609],pKd,[5],< 5.00
same,pKd,[12],6.55
same,pKd,[18],5.38
same,pKd,[6],5.60
same,pKd,[8],6.30
CN1C(=O)C(Nc2ccc(Cl)c(C(=O)O)c2)=C(c2ccc(Cl)cc2)C1=O [SB-404290],pKd,[3],< 5.00
Cc1ccc(NC(=O)Nc2cccc(Cl)c2)cc1-c1ccc(C(=O)Nc2ccncc2)cc1 [GSK1398468],pKd,[13],6.82
CSc1nn2c(=O)cc(N3CCOCC3)nc2n1Cc1cccc(C(F)(F)F)c1C [GSK2363608],pKd,[19],< 5.00
CC(C)(C)c1ccc(C(=O)Nc2cn3cc(Cl)ccc3n2)cc1,pKd,[20],< 5.00
